Assay results from PubChem BioAssay AID504913 (The Scripps Research Institute Molecular Screening Center, 2011).
Some of the results follow. Unmarked numbers belong to inactive results. The source made the active and inactive calls. No stated cut-off is given here; in the data, active means activation above about 18%; inactive means the rest.

Test: OPRM1-OPRD1 heterodimerization promoters, counter-screen for HTR5A agonist project, cell-based, luminescence (AID 504913)
Conditions: U2OS counter-screen cells, complementation luminescence, 3 h; at 9.3 µM; hits give high values

For `CN(c1ccccc1)S(=O)(=O)c1cc(C(=O)N2CCN(c3ncccn3)CC2)ccc1Cl`, which activation is on record?
The activation was -0.79%.

Which activation does the source give for `CCC(C)NC(=O)CCCc1ccccc1` (centres undefined) here?
The activation was 1.02%.

For `C/C(=N\NC(=O)CNc1cccc2ccccc12)c1ccc(Br)s1`, which activation is on record?
The activation was -1.65%.

For `Cc1c(C(=O)OCC(=O)N2CCCC2=O)oc2ccccc12`, which activation is on record?
Its activation is 1.27%.

With `O=C(CC(O)(C(F)(F)F)C(F)(F)F)Nc1ccc(Cl)c(Cl)c1` as the molecule, how does the activation read?
Its activation is -1.36%.

With `COC(=O)c1cc(S(=O)(=O)N2CCN(c3cc(C)ccc3C)CC2)c[nH]1` as the molecule, how does the activation read?
Its activation is 0.96%.

For `CCn1nc(C(=O)OCC(=O)N2c3ccccc3CC2C)c2ccccc2c1=O` (centres undefined), which activation is on record?
The activation was 1.02%.

For `COc1cc2c(-c3ccc4c(c3)OCO4)c(-c3ccsc3)oc(=O)c2cc1OC`, which activation is on record?
Its activation is -2.61%.

With `CNC(=S)N/N=C/c1ccc(OCc2ccccc2)c(Br)c1` as the molecule, how does the activation read?
Its activation is -1.02%.

Which activation does the source give for `Cc1c(C(=O)OCC(=O)N(CCC#N)c2ccccc2)oc2c1ccc1ccccc12` here?
The activation was 1.04%.

For `COC(=O)c1cc(C(=O)OCC(=O)Nc2cc(C)on2)cc([N+](=O)[O-])c1`, which activation is on record?
The activation was 1.24%.

Which activation does the source give for `COc1ccccc1S(=O)(=O)NCc1ccc(C(=O)N(C)Cc2ccc(F)cc2)cc1` here?
Its activation is 3.43%.

With `Cc1ccc(-c2csc(SCC(=O)Nc3cc(C)on3)n2)cc1` as the molecule, how does the activation read?
Its activation is 0.69%.

Which activation does the source give for `CC(=O)N1CCN(c2ccccc2NC(=S)NC(=O)c2cc3ccccc3o2)CC1` here?
The activation was 0.56%.

For `Cc1cccc2sc(N(CCCN(C)C)C(=O)CCS(=O)(=O)c3ccccc3)nc12`, which activation is on record?
The activation was 0.46%.

For `COc1cccc(OCC(=O)Nc2ccccc2C(N)=O)c1`, which activation is on record?
The activation was 0.46%.

For `COc1ccc2[nH]cc(CCN3C(=O)c4ccc(C(=O)O)cc4C3=O)c2c1`, which activation is on record?
The activation was 1.66%.

Which activation does the source give for `O=C(CNCc1ccco1)Nc1cc(S(=O)(=O)N2CCOCC2)ccc1N1CCCC1` here?
Its activation is 3.16%.

Which activation does the source give for `CCCN(CCc1ccccc1)C1CCc2c(O)cccc2C1` (centres undefined) here?
Its activation is 11.3%.

With `c1cc(-c2nn[nH]n2)ccc1CN1CCCCC1` as the molecule, how does the activation read?
Its activation is 0.2%.

Which activation does the source give for `COc1ccc(-c2ocnc2C(=O)Nc2ccc3c(c2)CCC3)cc1` here?
Its activation is -2.69%.

Which activation does the source give for `CCOc1ccc(NC(=O)Nc2cc(C)on2)cc1` here?
Its activation is 0.12%.

For `CC(NC(=O)c1cc(-c2ccccc2)on1)c1ccccc1` (centres undefined), which activation is on record?
The activation was 40.1% (active).

For `COc1ccc(/C=C(\C#N)c2c[nH]c3ccccc23)cc1`, which activation is on record?
The activation was 6.75%.
